Measurements: PubChem BioAssay (Tox21)
Records with an inconclusive call do not appear. Activity calls are given as the source filed them. Unless noted, calls follow the shape of the dose curve; as a rule, active = well fitted curve in the direction sought with a large enough effect in the repeat runs; inconclusive = weak or mixed curves; inactive = no such curve, though single readings can be large; an effect the other way counts as inactive or inconclusive.

How the values were obtained:
[1] = qHTS assay to identify small molecule antagonists of the androgen receptor (AR) signaling pathway using the MDA cell line in the presence of 0.5 nM R1881 - cell viability counter screen (AID 1259242); also: nearly all actives have a fitted effect of over 45% in size
Method in brief: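 Concentration-response screen of compounds for toxicity in MDA-kb2 reporter cells: 16 hr at 37C with 0.5 nM R1881, endpoint live-cell protease fluorescence measured in the reporter wells.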

[2] = qHTS assay to identify small molecule HDAC inhibitors (AID 1259364);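 also: wild-type HCT-116 cells with endogenous class I/II HDAC activity; top concentration of the series differs between compounds; nearly all actives have a fitted effect of over 45% in size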
Method in brief: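 Screening used wild-type human colon HCT-116 cells incubated overnight, dosed with compounds for 2 hours, and assayed with a homogeneous luminogenic HDAC I/II reagent for 30 minutes at room temperature.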

[3] = qHTS assay to identify small molecule HDAC inhibitors - cell viability counter screen (AID 1259365); also: series mostly up to about 92 µM; nearly all actives have a fitted effect of over 50% in size
Method in brief: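 To flag cytotoxic hits, 1,500 wild-type HCT-116 cells per well, plated the day before, receive test compounds for 2hr at 37 C before CellTiter-Glo reagent and a luminescence read.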

[4] = qHTS assay to identify small molecule agonists of the sonic hedgehog signaling (Shh) pathway - cell viability counter screen (AID 1259366); also: nearly all actives have a fitted effect of over 50% in size
Method in brief: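 Fluorescence from CellTiter-Fluor reports live cells in this counter screen. NIH/3T3-derived Gli1-Luc reporter cells receive test compounds for 24hr at 37C; reagent goes in at 23hr.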

[5] = qHTS assay to identify small molecule antagonists of the sonic hedgehog signaling (Shh) pathway - cell viability counter screen (AID 1259367); also: nearly all actives have a fitted effect of over 55% in size
Method in brief: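 Conditioned medium drove Shh signaling in 3T3 Gli1-Luc cells exposed to compounds at 37C and 5% CO2. Viability was determined from CellTiter-Fluor fluorescence, with reagent incubated 1 hr after 23 hr of treatment.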

[6] = qHTS assay to identify small molecule agonists of the sonic hedgehog signaling (Shh) pathway (AID 1259368; calls by dose curve;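 also: NIH/3T3-derived 3T3Gli1-Luc cells carrying a stable Gli1-driven firefly luciferase reporter; series mostly up to about 92 µM; nearly all actives have a fitted effect of over 15% in size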)
Method in brief: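 Hedgehog pathway agonism scored by increased firefly luciferase luminescence in 3T3Gli1-Luc cells treated 24 hr at 37 C; detection used a 30 min room-temperature reagent incubation.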

[7] = molecular target: Estrogen receptor beta (Homo sapiens) (UniProt Q92731); assay: qHTS assay to identify small molecule agonists of the estrogen receptor beta (ER-beta) signaling pathway (AID 1259377; active = well fitted activation curve with a large enough effect in the signal ratio in the repeat runs, not every such curve was filed as active; the % refers to the signal ratio)
Estrogen receptor beta (Homo sapiens), sequence (Q92731 whole entry, looked up): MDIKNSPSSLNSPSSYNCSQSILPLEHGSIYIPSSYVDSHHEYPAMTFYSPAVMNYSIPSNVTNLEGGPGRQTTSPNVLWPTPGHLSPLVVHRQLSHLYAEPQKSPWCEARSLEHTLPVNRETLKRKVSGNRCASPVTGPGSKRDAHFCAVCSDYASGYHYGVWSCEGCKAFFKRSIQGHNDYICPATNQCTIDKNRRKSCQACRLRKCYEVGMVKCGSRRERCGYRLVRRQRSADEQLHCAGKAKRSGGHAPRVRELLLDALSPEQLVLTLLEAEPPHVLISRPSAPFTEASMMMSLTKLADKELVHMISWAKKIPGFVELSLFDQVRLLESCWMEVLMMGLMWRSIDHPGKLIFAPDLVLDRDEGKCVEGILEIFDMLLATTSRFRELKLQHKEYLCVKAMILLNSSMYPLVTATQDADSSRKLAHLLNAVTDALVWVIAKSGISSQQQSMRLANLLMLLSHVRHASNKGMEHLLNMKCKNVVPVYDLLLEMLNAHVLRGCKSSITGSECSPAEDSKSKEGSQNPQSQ
Method in brief: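 Screening used GripTite ER-beta-UAS-bla cells held in 2% charcoal-stripped FBS medium. After overnight (16 hr) compound incubation at 37C, beta-lactamase activity was detected with a FRET substrate by fluorescence.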

[8] = qHTS assay to identify small molecule agonists of the androgen receptor (AR) signaling pathway in the presence of an antagonist - cell viability counter screen (AID 1259379);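 also: MDA-kb2 human breast cancer cells carrying an MMTV luciferase reporter; series mostly up to about 92 µM; nearly all actives have a fitted effect of over 25% in size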
Method in brief: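 MDA-kb2 viability measured by CellTiter-Fluor fluorescence in the same wells as the luciferase signal; nilutamide 3.0uM final; 15-point compound titration; 16 hr at 37C.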

[9] = qHTS assay to identify small molecule agonists of the estrogen receptor beta (ER-beta) signaling pathway - cell viability counter screen (AID 1259380); also: nearly all actives have a fitted effect of over 30% in size
Method in brief: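 Measured: luminescence from CellTiter-Glo after 30 min at room temperature, added to wells already read for the LiveBLAzer FRET reporter (2 hr substrate); ER-beta-UAS-bla HEK293T cells had 16 hr compound treatment at 37C, 5% CO2.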

[10] = qHTS assay to identify small molecule antagonists of the estrogen receptor beta (ER-beta) signaling pathway - cell viability counter screen (AID 1259382); also: series mostly up to about 92 µM; nearly all actives have a fitted effect of over 55% in size
Method in brief: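 Readout: luminescence, CellTiter-Glo, same wells as bla assay. System: ER-beta-UAS-bla GripTite HEK293T, 2% charcoal-stripped FBS. Exposure: compounds plus 1nM 17-beta-estradiol, 16 hr, 37C.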

[11] = qHTS assay to identify small molecule agonists or antagonists of the thyroid stimulating hormone receptor (TSHR) signaling pathway - wild type cell line counter screen (AID 1259384; calls by dose curve)
Method in brief: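 Wild-type HEK293 cells were plated 18 h at 37 C/5% CO2, pin-dosed with compound plus Ro20-1724 medium, held 30 min at room temperature, then given cAMP-d2 and anti-cAMP-cryptate; fluorescence was read after 1 h. Fifteen concentrations, triplicate.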

[12] = molecular target: Thyrotropin receptor (Homo sapiens) (UniProt P16473); assay: qHTS assay to identify small molecule antagonists of the thyroid stimulating hormone receptor (TSHR) signaling pathway (AID 1259385; calls by dose curve; also: nearly all actives have a fitted effect of over 20% in size)
Thyrotropin receptor (Homo sapiens), sequence (P16473 whole entry, looked up): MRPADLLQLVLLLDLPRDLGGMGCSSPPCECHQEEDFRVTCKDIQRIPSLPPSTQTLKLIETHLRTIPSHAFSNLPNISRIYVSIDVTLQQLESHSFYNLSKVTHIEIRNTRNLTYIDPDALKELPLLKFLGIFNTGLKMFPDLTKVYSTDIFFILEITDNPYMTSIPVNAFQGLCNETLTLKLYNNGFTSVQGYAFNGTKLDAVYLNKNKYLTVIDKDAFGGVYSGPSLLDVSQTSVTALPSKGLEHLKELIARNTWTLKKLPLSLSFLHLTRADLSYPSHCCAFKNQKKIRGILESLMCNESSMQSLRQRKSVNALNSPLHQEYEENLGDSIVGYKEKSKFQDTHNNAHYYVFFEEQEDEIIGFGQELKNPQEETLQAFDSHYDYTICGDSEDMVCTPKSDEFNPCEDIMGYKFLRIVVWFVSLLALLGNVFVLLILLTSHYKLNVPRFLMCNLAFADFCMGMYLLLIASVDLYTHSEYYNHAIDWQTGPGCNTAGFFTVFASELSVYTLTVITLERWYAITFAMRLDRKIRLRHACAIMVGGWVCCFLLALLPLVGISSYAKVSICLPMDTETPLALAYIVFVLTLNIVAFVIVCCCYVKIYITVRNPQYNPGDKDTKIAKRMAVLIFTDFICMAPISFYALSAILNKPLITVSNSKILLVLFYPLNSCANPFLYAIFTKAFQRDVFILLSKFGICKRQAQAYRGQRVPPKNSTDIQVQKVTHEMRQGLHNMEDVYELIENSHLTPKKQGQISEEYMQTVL
Method in brief: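 TSHR-HEK293 cells were plated and held 18 h at 37C/5% CO2, then given compound plus Ro20-1724 and stimulated with TSH at 1.5 ng/mL final. After 30 min at room temperature, cAMP was detected with cAMP-d2/anti-cAMP-cryptate (1 h) by fluorescence.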

[13] = qHTS assay to identify small molecule antagonists of the sonic hedgehog signaling (Shh) pathway (AID 1259369; calls by dose curve; also: nearly all actives have a fitted effect of over 45% in size)
Method in brief: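 NIH/3T3 stable Gli1-Luc clone, 2,000 cells/well, 4hr settle; cpd + conditioned medium 24hr; Luc reagent 30min RT; luminescence.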

[14] = molecular target: Estrogen receptor beta (Homo sapiens) (UniProt Q92731); assay: qHTS assay to identify small molecule antagonists of the estrogen receptor beta (ER-beta) signaling pathway (AID 1259378; active = well fitted inhibition curve with a large enough effect in the signal ratio in the repeat runs, not every such curve was filed as active; the % refers to the signal ratio)
Method in brief: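 ER-beta-UAS-bla HEK293T (GripTite) cells in 2% charcoal-stripped FBS medium were preincubated 6 hr at 37C, dosed with compound, then stimulated with 1 nM E2 (final) for 16 hr; beta-lactamase reporter read by B/G FRET fluorescence after 2 hr substrate loading.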

[15] = qHTS assay to identify small molecule agonists of the estrogen receptor alpha (ER-alpha) signaling pathway in the presence of an antagonist - cell viability counter screen (AID 1259386);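 also: series mostly up to about 92 µM; cells exposed to compounds for 22 h at 37 °C before the viability read; nearly all actives have a fitted effect of over 30% in size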
Method in brief: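 The test measures whether compounds kill ER-alpha reporter cells (VM7Luc4E2) under antagonist co-treatment (ICI-182,780, 10.0nM). Fluorescence from CellTiter-Fluor is read after a 22hr exposure.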

[16] = molecular target: Estrogen receptor (Homo sapiens) (UniProt P03372); assay: qHTS assay to identify small molecule agonists of the estrogen receptor alpha (ER-alpha) signaling pathway in the presence of an antagonist (AID 1259383; calls by dose curve; also: top concentration of the series differs between compounds; nearly all actives have a fitted effect of over 15% in size)
Estrogen receptor (Homo sapiens), sequence (P03372 whole entry, looked up): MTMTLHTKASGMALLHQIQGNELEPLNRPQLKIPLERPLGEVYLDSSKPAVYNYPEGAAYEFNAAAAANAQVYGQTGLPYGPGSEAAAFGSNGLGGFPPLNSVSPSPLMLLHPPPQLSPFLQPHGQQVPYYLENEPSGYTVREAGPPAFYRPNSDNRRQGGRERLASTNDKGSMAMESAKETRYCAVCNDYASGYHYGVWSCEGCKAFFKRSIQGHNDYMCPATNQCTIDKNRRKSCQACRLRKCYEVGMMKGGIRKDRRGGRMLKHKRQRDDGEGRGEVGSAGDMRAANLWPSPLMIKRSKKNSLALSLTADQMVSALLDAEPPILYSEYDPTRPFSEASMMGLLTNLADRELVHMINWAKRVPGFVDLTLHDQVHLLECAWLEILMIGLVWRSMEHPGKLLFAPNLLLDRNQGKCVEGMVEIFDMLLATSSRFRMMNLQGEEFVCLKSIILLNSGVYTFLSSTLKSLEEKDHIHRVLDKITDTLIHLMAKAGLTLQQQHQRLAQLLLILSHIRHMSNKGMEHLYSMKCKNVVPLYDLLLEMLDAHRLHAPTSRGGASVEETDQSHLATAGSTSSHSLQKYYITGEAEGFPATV
Method in brief: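 Quantitative HTS confirmation: compounds titrated at 15 concentrations onto estrogen-deprived VM7Luc4E2 cells carrying a four-ERE luciferase construct, with ICI-182,780 present at 10.0nM final. Signal is luminescence after 22hr exposure.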

[17] = molecular target: Androgen receptor (Homo sapiens) (UniProt P10275); assay: qHTS assay to identify small molecule antagonists of the androgen receptor (AR) signaling pathway using the MDA cell line in the presence of 0.5 nM R1881 (AID 1259243); also: nearly all actives have a fitted effect of over 50% in size
Androgen receptor (Homo sapiens), sequence (P10275 whole entry, looked up): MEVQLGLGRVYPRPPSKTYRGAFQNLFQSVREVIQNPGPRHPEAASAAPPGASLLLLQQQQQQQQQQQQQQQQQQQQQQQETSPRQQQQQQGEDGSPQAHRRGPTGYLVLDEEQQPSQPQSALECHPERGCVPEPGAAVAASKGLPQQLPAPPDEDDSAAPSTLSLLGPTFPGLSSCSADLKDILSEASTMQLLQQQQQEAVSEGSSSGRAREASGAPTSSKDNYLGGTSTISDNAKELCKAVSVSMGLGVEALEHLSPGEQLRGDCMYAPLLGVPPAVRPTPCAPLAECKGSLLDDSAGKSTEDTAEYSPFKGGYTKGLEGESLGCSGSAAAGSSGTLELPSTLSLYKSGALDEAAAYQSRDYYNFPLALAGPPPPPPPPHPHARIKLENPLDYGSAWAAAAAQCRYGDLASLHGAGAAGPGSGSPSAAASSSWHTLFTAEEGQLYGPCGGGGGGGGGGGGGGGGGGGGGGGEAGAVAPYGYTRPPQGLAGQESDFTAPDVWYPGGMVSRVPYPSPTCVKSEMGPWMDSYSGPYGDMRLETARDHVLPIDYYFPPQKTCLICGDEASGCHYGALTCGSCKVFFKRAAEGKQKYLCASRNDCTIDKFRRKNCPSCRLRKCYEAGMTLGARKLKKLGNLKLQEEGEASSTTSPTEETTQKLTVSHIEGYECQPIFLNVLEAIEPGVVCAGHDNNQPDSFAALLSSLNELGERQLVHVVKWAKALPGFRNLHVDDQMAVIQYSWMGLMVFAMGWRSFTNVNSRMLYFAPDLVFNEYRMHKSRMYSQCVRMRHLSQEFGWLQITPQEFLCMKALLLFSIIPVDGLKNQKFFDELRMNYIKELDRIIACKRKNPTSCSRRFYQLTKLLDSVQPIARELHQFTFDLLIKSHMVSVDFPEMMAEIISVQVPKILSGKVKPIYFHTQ
Method in brief: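 With R1881 held at 0.5 nM (final), compound effects on MMTV-luciferase expression in MDA-kb2 cells were scored by luminescence after a 16 hr, 37C incubation.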

[18] = molecular target: Estrogen receptor (Homo sapiens) (UniProt P03372); assay: qHTS assay to identify small molecule antagonists of the estrogen receptor alpha (ER-alpha) signaling pathway using the BG1 cell line in the presence of 0.1 nM 17-beta-estradiol (AID 1259244); also: nearly all actives have a fitted effect of over 50% in size
Method in brief: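 Compounds were tested against 0.1 nM (final) 17beta-estradiol in VM7Luc4E2 cells, which express full-length ER-alpha and an ERE-luciferase reporter; luminescence was recorded following 22 h exposure.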

[19] = molecular target: Androgen receptor (Homo sapiens) (UniProt P10275); assay: qHTS assay to identify small molecule agonists of the androgen receptor (AR) signaling pathway in the presence of an antagonist (AID 1259381; calls by dose curve; also: nearly all actives have a fitted effect of over 15% in size)
Method in brief: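 Luminescent ONE-Glo read, 30min at room temperature, follows 16hr compound exposure (15 concentrations) of MDA-kb2 cells at 37C, 0% CO2, with nilutamide added at 3.0uM final.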

Measured: Potency

CCCSP(=O)(OCC)Oc1ccc(Br)cc1Cl (configuration not stated)
not listed: [13] | [14] | [15] | [16] | [17] | [18] | [19]
inactive: all other assays above

COC(=O)C(C)Oc1ccc(Oc2ccc(Cl)cc2Cl)cc1 (configuration not stated)
not listed: [5] | [16] | [17] | [18] | [19]
inactive: all other assays above

CCCCN(CCCCO)N=O
not listed: [2] | [17] | [18] | [19]
inactive: all other assays above

CC(C)[N+](=O)[O-]
not listed: [7] | [14] | [16] | [17] | [18] | [19]
inactive: all other assays above

CC(Cl)(Cl)[N+](=O)[O-]
not listed: [1]
inactive: all other assays above

CCCCC(=O)Cl
not listed: [5] | [16] | [17] | [18] | [19]
inactive: all other assays above

CCN(CC)CCOC(=O)C(C)(c1ccccc1)c1ccccc1
not listed: [2] | [14] | [15] | [16] | [17] | [18] | [19]
inactive: all other assays above

CCNc1nc(NC(C)C)nc(OC)n1
not listed: [7] | [14] | [16] | [17] | [18] | [19]
inactive: all other assays above

N#CC(CCc1ccc(Cl)cc1)(Cn1cncn1)c1ccccc1 (configuration not stated)
inactive: [19]
